Assay results reported in the supplement of paper PMC10849652.
Targets with a hit are over-represented here; the source holds about 8,800 in all. About 0.5% of all pairs of compound and target were hits.

Tests used:
Test in all cases: log2 fold change, soluble protein after heating vs DMSO (PISA); higher = thermal stabilisation; K562 lysate, 10 uM; active = over 0.2 and 3.5 SD of the protein, either way, in both replicates (recomputed)
[1] = compound: CN1CC[C@H](c2c(O)cc(O)c3c(=O)cc(-c4ccccc4Cl)oc23)[C@H](O)C1 [alvocidib]
In short: (§1)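 K562 pellets were dounce-homogenised in PBS pH 7.4 containing 1 mM MgCl2, and the crude extract, at 1 mg/mL protein, was exposed to 10 μM compound for 30 min. Aliquots were heated for 3 min across 48°C-58°C, pooled, brought to 0.5% NP-40 at 4°C and spun at 21,000xg for 90 min, with the supernatant taken as soluble protein. TMTpro 16plex LC-MS/MS with equalised channel sums quantified that protein. Values are log-two fold changes in thermal stability relative to solvent controls, taken from duplicates.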

[2] = compound: CN1CCc2c(c3ccccc3n2Cc2ccc(C(=O)NO)cc2)C1 [Tubastatin A]
In short: as §1

[3] = compound: CNC(=O)C1=CC=CC=C1NC2=NC(=NC=C2Cl)NC3=C(C=C(C=C3)N4CCOCC4)OC
In short: as §1

[4] = compound: CNC(=O)c1ccc(Nc2ncc(C(F)(F)F)c(NCc3nccnc3N(C)S(C)(=O)=O)n2)cc1 [defactinib]
In short: as §1

[5] = compound: CNc1nc(-c2ccc3c(N)n[nH]c3c2)cc(N2C[C@@H](C(=O)NC3CCCCC3)CC[C@H]2C)n1
In short: as §1

[6] = compound: COC(=O)N[C@@H](C)CNc1nccc(-c2cn(C(C)C)nc2-c2cc(Cl)cc(NS(C)(=O)=O)c2F)n1 [encorafenib]
In short: as §1

[7] = compound: COC(=O)[C@H](CCSC)NC(=O)C1=C(C=C(C=C1)NC[C@H](CS)N)C2=CC=CC=C2
In short: as §1

[8] = compound: COc1cc(Nc2ncc3c(n2)-c2ccc(Cl)cc2C(c2c(F)cccc2OC)=NC3)ccc1C(=O)O [alisertib]
In short: as §1

[9] = compound: COc1cc2nc(-c3cc(F)ccc3O)nc(N[C@@H]3CNC[C@H]3C(C)(C)O)c2cc1OC
In short: as §1

[10] = compound: COc1cc2ncnc(Nc3ccc(F)c(Cl)c3)c2cc1OCCCN1CCOCC1 [gefitinib]
In short: as §1

[11] = compound: CS(=O)(=O)CCNCc1ccc(-c2ccc3ncnc(Nc4ccc(OCc5cccc(F)c5)c(Cl)c4)c3c2)o1 [lapatinib]
In short: as §1

[12] = compound: C[C@@H](Oc1cc(-c2cnn(C3CCNCC3)c2)cnc1N)c1c(Cl)ccc(F)c1Cl [crizotinib]
In short: as §1

[13] = compound: C[C@H](C1=CC=C(C=C1)C(=O)NC2=C3C=CNC3=NC=C2)N
In short: as §1

[14] = compound: C[C@H](Nc1ncnc2nc[nH]c12)c1cc2cccc(Cl)c2c(=O)n1-c1ccccc1 [duvelisib]
In short: as §1

[15] = compound: Cc1cc(Nc2cc(CN3CCOCC3)c3nc(C)c(Cc4ccc(Cl)cc4F)n3n2)n[nH]1 [gandotinib]
In short: as §1

[16] = compound: Cc1cc(Nc2cc(N3CCN(C)CC3)nc(Sc3ccc(NC(=O)C4CC4)cc3)n2)n[nH]1 [tozasertib]
In short: as §1

[17] = compound: Cc1ccc(-n2nc(C(C)(C)C)cc2NC(=O)Nc2ccc(OCCN3CCOCC3)c3ccccc23)cc1 [doramapimod]
In short: as §1

[18] = compound: Cc1cccc(CC(=O)N2CCc3c2ccc(-c2cn(C)c4ncnc(N)c24)c3F)n1
In short: as §1

[19] = compound: CS(=O)(=O)N1CCN(Cc2cc3nc(-c4cccc5[nH]ncc45)nc(N4CCOCC4)c3s2)CC1 [pictilisib]
In short: as §1

[20] = compound: Cc1ccc(NC(=O)c2ccc(CN3CC[C@H](N(C)C)C3)c(C(F)(F)F)c2)cc1Nc1nccc(-c2cncnc2)n1 [bafetinib]
In short: as §1

Measured: log2 fold change

KIF3C (UniProt O14782)
UniProt O14782, sequence (O14782 whole entry, looked up): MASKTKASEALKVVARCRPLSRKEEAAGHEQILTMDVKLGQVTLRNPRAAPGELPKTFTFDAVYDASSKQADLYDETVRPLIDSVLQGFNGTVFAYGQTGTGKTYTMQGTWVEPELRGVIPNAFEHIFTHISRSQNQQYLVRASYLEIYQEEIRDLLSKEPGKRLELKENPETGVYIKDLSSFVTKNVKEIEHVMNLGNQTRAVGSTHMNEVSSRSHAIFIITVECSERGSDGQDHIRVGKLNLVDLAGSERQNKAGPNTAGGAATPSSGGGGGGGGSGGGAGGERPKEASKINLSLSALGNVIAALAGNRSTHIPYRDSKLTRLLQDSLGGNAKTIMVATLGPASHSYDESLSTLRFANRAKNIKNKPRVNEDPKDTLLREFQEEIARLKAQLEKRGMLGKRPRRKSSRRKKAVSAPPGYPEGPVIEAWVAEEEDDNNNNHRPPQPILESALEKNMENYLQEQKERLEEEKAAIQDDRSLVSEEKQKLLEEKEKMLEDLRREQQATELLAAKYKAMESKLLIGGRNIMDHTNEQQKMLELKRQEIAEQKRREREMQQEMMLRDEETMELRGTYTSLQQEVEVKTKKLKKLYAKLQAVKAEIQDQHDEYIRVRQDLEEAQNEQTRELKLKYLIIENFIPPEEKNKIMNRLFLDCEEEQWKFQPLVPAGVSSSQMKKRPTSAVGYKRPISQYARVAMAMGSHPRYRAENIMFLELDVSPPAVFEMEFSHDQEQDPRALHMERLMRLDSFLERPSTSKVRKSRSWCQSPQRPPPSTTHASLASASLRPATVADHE
inactive: [1] 0.033 | [2] -0.018 | [3] -0.01 | [4] 0.157 | [5] 0.058 | [6] 0.101 | [7] 0.024 | [8] 0.247 | [9] 0.07 | [10] -0.029 | [11] -0.172 | [12] -0.177 | [13] -0.119 | [14] 0 | [15] -0.002 | [16] -0.394 | [17] -0.031 | [18] 0.152

LYN isoform 2 (UniProt P07948)
UniProt P07948, sequence (P07948 whole entry, looked up): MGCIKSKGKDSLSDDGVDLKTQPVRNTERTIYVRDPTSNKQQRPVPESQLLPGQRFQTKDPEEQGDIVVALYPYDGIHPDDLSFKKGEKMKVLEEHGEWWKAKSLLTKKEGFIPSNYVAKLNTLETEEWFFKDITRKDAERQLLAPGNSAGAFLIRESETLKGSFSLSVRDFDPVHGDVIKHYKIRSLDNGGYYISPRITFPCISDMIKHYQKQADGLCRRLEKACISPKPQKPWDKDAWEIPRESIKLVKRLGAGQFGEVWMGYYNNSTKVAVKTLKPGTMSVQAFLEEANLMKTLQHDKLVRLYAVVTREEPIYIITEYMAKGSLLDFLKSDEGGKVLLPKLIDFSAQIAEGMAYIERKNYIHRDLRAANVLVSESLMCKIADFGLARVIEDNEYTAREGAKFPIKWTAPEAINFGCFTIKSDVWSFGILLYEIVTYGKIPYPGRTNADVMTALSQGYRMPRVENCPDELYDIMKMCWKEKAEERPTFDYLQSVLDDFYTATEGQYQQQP
active: [15] 0.891
inactive: [1] 0.138 | [2] -0.153 | [3] 0.175 | [5] 0.014 | [6] -0.063 | [7] 0.301 | [8] 0.229 | [10] 0.054 | [12] 0.049 | [13] 0.026 | [14] -0.357 | [16] 0.126 | [17] -0.076 | [18] -0.006

LPCAT1 (UniProt Q8NF37)
inactive: [1] -0.117 | [2] 0.117 | [3] 0.067 | [4] 0.045 | [5] 0.097 | [6] 0.037 | [7] -0.063 | [8] 0.07 | [9] -0.01 | [10] -0.009 | [11] 0.005 | [19] -0.034 | [12] -0.031 | [13] -0.209 | [14] -0.107 | [15] 0.115 | [16] 0.006 | [17] -0.048 | [20] -0.072 | [18] 0.078

KIFC3 isoform 6 (UniProt Q9BVG8)
inactive: [3] 0.003 | [4] -0.255 | [5] 0.308 | [6] -0.053 | [7] 0.04 | [19] -0.127 | [12] -0.21 | [14] 0.089 | [15] 0.111 | [16] -0.111 | [17] -0.034 | [20] -0.221 | [18] 0.296
active: [1] -0.786 | [13] -1.85

MAP4 isoform 5 (UniProt P27816)
UniProt P27816, sequence (P27816 whole entry, looked up): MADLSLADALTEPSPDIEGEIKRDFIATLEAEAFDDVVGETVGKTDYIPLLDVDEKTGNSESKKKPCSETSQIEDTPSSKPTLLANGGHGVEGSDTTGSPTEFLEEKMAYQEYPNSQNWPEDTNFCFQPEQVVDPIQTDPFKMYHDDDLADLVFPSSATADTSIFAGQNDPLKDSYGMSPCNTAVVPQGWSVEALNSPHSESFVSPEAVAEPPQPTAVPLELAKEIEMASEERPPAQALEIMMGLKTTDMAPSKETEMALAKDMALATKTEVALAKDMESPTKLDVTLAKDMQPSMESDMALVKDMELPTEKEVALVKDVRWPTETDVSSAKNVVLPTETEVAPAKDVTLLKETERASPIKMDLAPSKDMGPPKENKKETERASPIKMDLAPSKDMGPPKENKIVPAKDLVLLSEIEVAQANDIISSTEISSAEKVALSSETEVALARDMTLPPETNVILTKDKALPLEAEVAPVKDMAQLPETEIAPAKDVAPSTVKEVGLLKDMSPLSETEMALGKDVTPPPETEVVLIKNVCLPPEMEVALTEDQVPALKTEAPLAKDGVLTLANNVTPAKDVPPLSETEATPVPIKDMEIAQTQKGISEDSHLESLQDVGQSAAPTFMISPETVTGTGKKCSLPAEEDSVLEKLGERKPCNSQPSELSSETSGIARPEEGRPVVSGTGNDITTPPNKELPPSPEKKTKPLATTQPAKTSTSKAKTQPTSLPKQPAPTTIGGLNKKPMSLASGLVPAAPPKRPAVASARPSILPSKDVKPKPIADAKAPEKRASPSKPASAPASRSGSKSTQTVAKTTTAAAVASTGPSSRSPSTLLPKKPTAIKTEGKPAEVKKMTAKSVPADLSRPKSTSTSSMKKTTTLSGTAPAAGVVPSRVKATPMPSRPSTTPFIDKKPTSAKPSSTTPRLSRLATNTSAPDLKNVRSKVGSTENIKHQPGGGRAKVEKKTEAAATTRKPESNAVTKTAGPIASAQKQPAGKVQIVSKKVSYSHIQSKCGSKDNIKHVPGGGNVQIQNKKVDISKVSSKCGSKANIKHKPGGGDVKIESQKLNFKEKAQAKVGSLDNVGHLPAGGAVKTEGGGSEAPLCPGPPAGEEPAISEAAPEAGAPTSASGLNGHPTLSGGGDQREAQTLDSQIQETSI
inactive: [2] 0.077 | [3] 0.087 | [4] -0.086 | [5] 0.138 | [6] -0.051 | [7] -0.025 | [8] 0.047 | [9] -0.028 | [10] 0.039 | [11] -0.089 | [19] -0.008 | [12] -0.034 | [14] 0.159 | [16] 0.008 | [17] -0.061 | [20] 0.081

KLC1 isoform 10 (UniProt Q07866)
inactive: [3] 0.147 | [6] 0.06 | [7] -0.109 | [19] -0.167 | [16] 0.016 | [20] 0.032

LRPPRC (UniProt H7C3W8)
inactive: [4] -0.063

LRRC9 (UniProt Q6ZRR7)
active: [18] 0.694
inactive: [1] 0.911 | [4] -0.056 | [6] -0.022 | [7] 0.003 | [12] -0.065 | [13] 0.032 | [15] -0.488 | [16] 0.053 | [17] 0.074

LEPROT (UniProt O15243)
inactive: [1] 0.006 | [2] 0.01 | [3] 0 | [6] -0.003 | [7] 0.01 | [9] 0.022 | [11] -0.058 | [19] 0 | [12] -0.069 | [13] -0.019 | [15] 0.054 | [16] -0.116 | [17] 0 | [20] -0.067 | [18] 0.056

KRAS isoform 2 (UniProt P01116)
inactive: [2] 0.076 | [3] -0.037 | [5] 0.046 | [6] -0.109 | [7] -0.062 | [9] 0.019 | [11] -0.023 | [12] -0.016 | [14] -0.022 | [16] -0.043 | [17] -0.062

MCUB (UniProt Q9NWR8)
inactive: [1] 0.019 | [2] 0.105 | [3] -0.032 | [5] -0.074 | [8] 0.121 | [9] -0.062 | [10] -0.046 | [11] 0.044 | [19] 0.088 | [12] -0.17 | [13] 0.187 | [14] -0.018 | [15] -0.347 | [17] 0.05 | [20] -0.045 | [18] -0.016

LRRIQ1 (UniProt Q96JM4)
inactive: [2] -0.096 | [4] -0.031 | [9] -0.037 | [11] 0.04 | [12] -0.278 | [17] -0.073

KIF21A (UniProt H0YI78)
inactive: [3] 0.056 | [5] -0.01 | [8] -0.003 | [9] 0.029 | [10] -0.1 | [11] -0.11 | [19] 0.052 | [14] -0.013 | [20] 0.187

MAP4K4 isoform 6 (UniProt O95819)
inactive: [2] 0.024 | [3] -0.067 | [5] -0.016 | [6] 0.207 | [7] -0.034 | [9] -0.058 | [11] -0.002 | [19] -0.092 | [14] -0.038 | [16] 0.102 | [20] 0.016

MARCHF6 (UniProt O60337)
UniProt O60337, sequence (O60337 whole entry, looked up): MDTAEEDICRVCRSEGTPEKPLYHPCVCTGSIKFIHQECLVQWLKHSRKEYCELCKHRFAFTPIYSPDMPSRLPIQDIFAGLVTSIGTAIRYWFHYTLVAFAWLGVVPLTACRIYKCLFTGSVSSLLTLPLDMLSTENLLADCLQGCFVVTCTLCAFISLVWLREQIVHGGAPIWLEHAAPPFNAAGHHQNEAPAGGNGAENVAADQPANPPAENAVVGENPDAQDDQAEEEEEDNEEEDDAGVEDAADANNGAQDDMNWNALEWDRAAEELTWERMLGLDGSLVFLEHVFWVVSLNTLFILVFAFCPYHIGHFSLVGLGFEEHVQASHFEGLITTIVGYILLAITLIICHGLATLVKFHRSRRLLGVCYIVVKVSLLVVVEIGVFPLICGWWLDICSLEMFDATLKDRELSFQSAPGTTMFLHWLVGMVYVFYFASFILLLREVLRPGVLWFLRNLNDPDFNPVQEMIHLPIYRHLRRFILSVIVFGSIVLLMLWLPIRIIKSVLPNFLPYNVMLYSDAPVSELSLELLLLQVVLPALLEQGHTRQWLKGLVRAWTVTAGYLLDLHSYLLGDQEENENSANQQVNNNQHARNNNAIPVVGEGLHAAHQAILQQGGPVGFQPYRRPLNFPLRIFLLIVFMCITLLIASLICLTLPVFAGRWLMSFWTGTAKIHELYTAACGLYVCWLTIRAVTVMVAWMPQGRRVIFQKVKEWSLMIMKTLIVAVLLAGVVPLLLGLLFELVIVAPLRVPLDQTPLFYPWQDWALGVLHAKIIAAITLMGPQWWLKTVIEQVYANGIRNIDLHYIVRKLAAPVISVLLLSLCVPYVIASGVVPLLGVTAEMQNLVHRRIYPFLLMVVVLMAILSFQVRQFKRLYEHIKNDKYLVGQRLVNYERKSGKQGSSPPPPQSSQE
inactive: [1] 0.07 | [3] -0.039 | [4] 0.046 | [5] 0.084 | [6] 0.08 | [7] -0.05 | [8] -0.321 | [9] 0.008 | [10] 0.019 | [11] -0.039 | [19] 0.09 | [12] -0.118 | [13] -0.073 | [14] 0.103 | [15] -0.028 | [16] 0.004 | [17] 0.003 | [20] -0.105 | [18] -0.005

METTL21A (UniProt Q8WXB1)
UniProt Q8WXB1, sequence (Q8WXB1 whole entry, looked up): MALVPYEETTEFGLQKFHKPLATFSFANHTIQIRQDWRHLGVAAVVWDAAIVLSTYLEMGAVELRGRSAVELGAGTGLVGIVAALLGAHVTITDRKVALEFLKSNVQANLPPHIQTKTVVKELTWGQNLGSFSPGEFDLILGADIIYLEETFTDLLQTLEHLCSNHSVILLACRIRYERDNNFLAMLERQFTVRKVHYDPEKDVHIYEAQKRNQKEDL
inactive: [1] 0.009 | [2] 0.052 | [3] 0.087 | [5] 0 | [8] 0.004 | [9] 0.011 | [10] -0.028 | [11] 0.004 | [19] 0.06 | [12] -0.043 | [13] -0.083 | [14] 0.131 | [15] 0.038 | [17] -0.081 | [20] -0.04 | [18] 0.016

MME (UniProt P08473)
UniProt P08473, sequence (P08473 whole entry, looked up): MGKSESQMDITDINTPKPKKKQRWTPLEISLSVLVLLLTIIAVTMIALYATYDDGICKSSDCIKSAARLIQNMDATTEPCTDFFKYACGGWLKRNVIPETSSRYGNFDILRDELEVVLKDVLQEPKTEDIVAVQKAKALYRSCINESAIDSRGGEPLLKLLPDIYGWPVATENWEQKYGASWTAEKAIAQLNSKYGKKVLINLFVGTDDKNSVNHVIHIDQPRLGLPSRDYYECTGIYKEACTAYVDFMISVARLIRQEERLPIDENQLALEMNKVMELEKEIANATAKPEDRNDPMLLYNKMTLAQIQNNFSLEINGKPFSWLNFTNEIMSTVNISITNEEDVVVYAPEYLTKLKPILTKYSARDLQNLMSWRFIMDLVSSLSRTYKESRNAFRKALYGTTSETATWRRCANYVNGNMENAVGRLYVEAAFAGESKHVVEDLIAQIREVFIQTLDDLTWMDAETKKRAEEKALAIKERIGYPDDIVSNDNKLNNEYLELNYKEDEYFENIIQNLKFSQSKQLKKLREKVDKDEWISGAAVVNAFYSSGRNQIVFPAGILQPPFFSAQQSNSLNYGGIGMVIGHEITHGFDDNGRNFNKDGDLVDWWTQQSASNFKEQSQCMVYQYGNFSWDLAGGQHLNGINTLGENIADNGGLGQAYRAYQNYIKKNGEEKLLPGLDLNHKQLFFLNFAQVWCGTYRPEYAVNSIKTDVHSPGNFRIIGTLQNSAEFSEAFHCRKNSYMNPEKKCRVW
inactive: [1] -0.01 | [2] 0.081 | [3] 0.048 | [5] 0.142 | [8] -0.079 | [9] -0.018 | [10] 0.066 | [11] 0.025 | [19] -0.024 | [12] 0.037 | [13] 0.037 | [14] 0.066 | [15] -0.002 | [17] 0.002 | [20] 0.058 | [18] 0.048

LIMK1 (UniProt P53667)
UniProt P53667, sequence (P53667 whole entry, looked up): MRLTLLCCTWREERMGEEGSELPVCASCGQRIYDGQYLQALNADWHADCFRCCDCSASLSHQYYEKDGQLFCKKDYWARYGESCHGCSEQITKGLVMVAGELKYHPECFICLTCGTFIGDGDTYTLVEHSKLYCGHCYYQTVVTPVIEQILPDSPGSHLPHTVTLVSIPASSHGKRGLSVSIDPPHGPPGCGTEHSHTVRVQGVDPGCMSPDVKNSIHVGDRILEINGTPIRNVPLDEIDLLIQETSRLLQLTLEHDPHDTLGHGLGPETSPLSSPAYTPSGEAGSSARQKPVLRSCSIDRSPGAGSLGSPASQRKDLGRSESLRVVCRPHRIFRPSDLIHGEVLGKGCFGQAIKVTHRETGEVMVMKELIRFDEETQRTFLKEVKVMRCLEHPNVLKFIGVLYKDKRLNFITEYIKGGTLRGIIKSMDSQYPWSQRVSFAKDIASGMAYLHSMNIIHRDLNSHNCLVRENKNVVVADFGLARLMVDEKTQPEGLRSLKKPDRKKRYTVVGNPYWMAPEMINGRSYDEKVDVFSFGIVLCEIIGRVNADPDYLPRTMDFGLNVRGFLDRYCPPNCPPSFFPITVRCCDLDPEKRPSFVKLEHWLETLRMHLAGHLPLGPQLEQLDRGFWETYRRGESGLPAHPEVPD
active: [6] 0.489
inactive: [1] -0.135 | [2] 0 | [4] -0.053 | [5] -0.085 | [7] -0.086 | [8] -0.261 | [9] -0.203 | [10] 0.106 | [11] 0.049 | [19] -0.087 | [12] 0.276 | [13] 0.029 | [14] 0.109 | [15] -0.03 | [16] 0.096 | [17] -0.009 | [20] -0.348 | [18] 0.138

LRRC7 (UniProt Q96NW7)
inactive: [1] 0.069 | [2] 0.079 | [4] 0.251 | [5] 0.058 | [6] -0.103 | [7] 0.026 | [9] -0.016 | [11] -0.048 | [19] 0.041 | [12] 0.065 | [13] -0.025 | [14] 0.083 | [15] -0.07 | [16] -0.018 | [17] 0.001 | [20] 0.112 | [18] 0.093

MAP4K4 isoform 3 (UniProt O95819)
inactive: [2] -0.016 | [3] -0.028 | [4] 0.03 | [5] -0.08 | [6] -0.075 | [7] -0.014 | [9] 0.035 | [10] -0.051 | [11] -0.061 | [19] -0.049 | [13] 0.201 | [14] 0.078 | [15] -0.088 | [16] 0.014 | [17] 0.087 | [20] 0.03 | [18] -0.01
